Tested on: VDR:RXRa (NR concentration 270 nM, RXRa partner concentration 90 nM)
Assay: PBM binding z-score (relative to random genomic background probes); higher = stronger binding; sequences stand for … in GC…GCGATTGACAGCGTAGAATGAAGG
Procedure: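 Protein-binding microarray (Agilent 4x180K custom design, double-stranded 60-nt probes: 5' GC cap, 34-nt variable region, 24-nt constant primer region; full probe sequence given). Purified or IVT nuclear receptor:RXRα heterodimers (3:1 NR:RXRα, mostly 270:90 nM) or homodimers were incubated for 1 h in PBS with 2% milk and no ligand, then detected with Alexa488 antibodies. Fluorescence from o1-orientation probes (~5 replicates averaged) was converted to z-scores against 500 random hg19 background probes. Variable regions are seed direct-repeat (DR0–DR5) sites, all their single-nucleotide variants and half-site ablations.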

In order of falling PBM binding z-score:
1. CAAATTAGGTCACAGAGGTCAAAGTCCGTGCGTA  8.12
2. ATATGTAGGTTAGCTGGGGTCATGCAGACTAGGC  5.85
3. CAAACTAGGCCAAGAGGTCAAAGTCCGCTTCCCG  4.94
4. ACTCGTTGGTCAGCTGAGGTCACACACAATTCGG  4.61
5. ATATGTAGGTTACATTCGGGTCATTCAGGCTATG  4.24
6. AATACAGGGTCACTAGCCCAGAGTAGGTACGAAT  4
7. ATATGTAGGTTATCGGGTCATTCACTTTGCGCAT  3.73
8. ACTCGGAGGACAAAGGTCAGAGGTACGCCAGTGA  3.52
9. AGTCAAAGTTCACTAGGTAACGAAAGATTCAGCT  3.25
10. AGTTAAAGTTCAGGACGAGGTAACGTAAAGCACG  3.01
11. CCTCGGAGGACAGAAGGTCATAGCTGTCCGCTTT  2.69
12. ATCTCTAGGTAACAAGTTCAATGAAAGAGAGGAC  2.67
13. TTACCAAGGTGAGCTGAGGTCGATGATCCAACTC  2.51
14. ATCGAAAGGTCGACGAAGTGAGTATACACCGTTT  2.27
15. ACTAGTTGGTCAGCTGAGGTCGCACACAATTCGG  2.2
16. ATCTCTAGGTAACAAGTTCAGTCAAAGAGAGGAC  1.74
17. ATCTCTAGGTTAGACTCAGTTCAGTGAAGAACGC  1.7
18. TCAGACAGGTGAAGGTTACTCAGGTACGCAGTCG  1.69
19. TCATGTAGATCAAAGGTTAAGAAAGCCGAAGCCT  1.66
20. TCATATAGGTACAAGGTGAAAGTCGGTGTGGTAA  1.22
21. TCACATAGGTAATACAGGTGAAAGTCGGCATCTA  1.09
22. TCTATTAGTTGAAGGGCAACCTACGAGTCCGTTT  0.986
23. CGAACTAGGTCAGAACAGGGCAGTGAAGGATGAT  0.903
24. CCTGCTAGGTCAATGGTCCGCTAAAGCAGCTCGC  0.759
25. TCTTGTAGATCAATAGGAGGTTAAGAAAGATCGA  0.721
26. TCATATAGGTAAAGTTGAAAGTCGAACGATATGA  0.583
27. TCATATAGGCAAATGCTAGGTGAAAGTCCGATCT  0.571
28. ATATGTAGGTTACATCCGCGTCATTCAGGCTATG  0.515
29. CGAACTAGGTCAGAATAGGACAGTGAAGGATGAT  0.491
30. TCAGACAGGTGAAGGTAAGTCAGGTACGCAGTCG  0.301
31. GCAGAAAGGTGAAACGCAGGTAACTCAGGGTGGC  0.145
32. GCTTGTAGAACAAGGTTAAGAAAGACTAAGCTAA  0.106
33. ATCTCTAGGTAACCAACTTCAGTGAATGCCGAAC  0.0615
34. ACTATTAGTTGACTTAGAGCAACCGATACGACGC  -0.14
35. CCCGACAGGTGAGAAGGTAACTCAGCCTCGATTA  -0.17
36. GCTATTAGTTGAACGGGCAACCGAATGATTCTCG  -0.187
37. GCTGCTTGGTCAGGTTGGTCAGCTAACGGGTACG  -0.35
38. CCTGCTTGGTCAATGGTCAGCTAAAGCAGCTCGC  -0.576
39. ACTCGGAGGACAATGGTCAGAGCTACGCCAGTGA  -0.697
40. GCTGCTAGCTCAGGTTGGTCAGCTAACGGGTACG  -0.71

Source: the supplement of paper PMC6555819
